{
  "source": "paper PMC4552634",
  "about": "“A New Set of Chemical Starting Points with Plasmodium falciparum Transmission-Blocking Potential for Antimalarial Drug Discovery” (PLoS ONE, 2015)",
  "note": "The campaign covered roughly 13,000 compounds. About 3,200 (25%) showed an effect of 50% or more. The list shows a part of the results.",
  "data": [
    {"tested_on": "P. falciparum stage V gametocytes", "set-up": "BacTiter-Glo ATP luminescence viability of purified stage V gametocytes in 384-well plates, per cent inhibition versus DMSO", "conditions": "48 h, 5 µM; inhibitor", "units": {"% Inhibition": "%"}, "values": [
      {"smiles": "Cc1ccc(C)c(Cn2ccc3nc(Cl)nc(Cl)c32)c1", "note": "[TCMDC-137818]", "% Inhibition": 13.19},
      {"smiles": "O=C(c1cccc(-c2ccc(-c3nc4cc(C(F)(F)F)ccc4[nH]3)cc2)c1)N1CCCCC1CN1CCC(O)C1", "note": "(stereo not shown) [TCMDC-132345]", "% Inhibition": -7.323},
      {"smiles": "CN1CCC(N(Cc2ccc(N3CCN(Cc4c[nH]c5ccc(Cl)cc45)CC3)nc2)C2CC2)CC1", "note": "[TCMDC-125090]", "% Inhibition": 56.06},
      {"smiles": "Cc1cc(O)c2c3c1C(=O)C=C1C3c3c(c(O)cc(O)c3C(=O)C1(C)C)C2=O", "note": "(stereo not shown) [TCMDC-132049]", "% Inhibition": 13.87},
      {"smiles": "CCn1cc2c3c(cc(C(=O)N[C@@H](Cc4ccccc4)[C@H](O)CNCc4cccc(OC)c4)cc31)N(C)S(=O)(=O)CC2", "note": "[TCMDC-135784]", "% Inhibition": 29.74},
      {"smiles": "CCOc1ccc(C(=O)Nc2cc(Cl)ccc2O)cc1Cl", "note": "[TCMDC-123684]", "% Inhibition": -34.32},
      {"smiles": "CN(C)CCOc1cc(NC(=O)Nc2ccc(Oc3ccccc3)cc2)ccc1I", "note": "[TCMDC-139113]", "% Inhibition": -27.54},
      {"smiles": "CC(=O)NC(c1cccs1)c1cc(Cl)c2cccnc2c1O", "note": "(stereo not shown) [TCMDC-125548]", "% Inhibition": 90.83},
      {"smiles": "CN1CCC(C(=O)N(Cc2ccc(-c3ccc(CNCCc4ccccc4)cn3)cc2)C2CCN(Cc3ccccc3)CC2)CC1", "note": "[TCMDC-141552]", "% Inhibition": 110.4},
      {"smiles": "Fc1ccc2nc(-c3cccc(-c4cccc(CN5CCN(c6cnccn6)CC5)c4)c3)[nH]c2c1", "note": "[TCMDC-132676]", "% Inhibition": -22.96},
      {"smiles": "CN1CCN(c2ccc(-c3cc(-c4cc(F)c(F)c(F)c4)cnc3N)cc2)CC1", "note": "[TCMDC-133345]", "% Inhibition": -8.308},
      {"smiles": "CCOc1cc(C(=O)NC2CCN(Cc3ccccc3)CC2)ccc1-c1nc2ccc(Cl)cc2[nH]1", "note": "[TCMDC-140912]", "% Inhibition": -17.04},
      {"smiles": "CS(=O)(=O)c1cccc(-c2cnc3[nH]cc(-c4cccc(CCN)c4)c3c2)c1", "note": "[TCMDC-136307]", "% Inhibition": 108.4},
      {"smiles": "O=C(Nc1cccc(C(F)(F)F)c1)c1cc([N+](=O)[O-])cc2cn[nH]c12", "note": "[TCMDC-125395]", "% Inhibition": 7.696},
      {"smiles": "COc1ccc(CCn2c(=N)c(C(=O)NCc3ccc(C)cc3)cc3c(=O)n4ccccc4nc32)cc1", "note": "[TCMDC-124475]", "% Inhibition": 27.16},
      {"smiles": "COc1ccc(NC(=O)[C@H](Cc2ccccc2)Nc2cc(C)nc(NCCc3ccccc3)n2)cc1", "note": "[TCMDC-134774]", "% Inhibition": 119.9},
      {"smiles": "COc1cc(NC(=O)c2cccs2)c(C(=O)NCc2ccc(C)cc2)cc1OC", "note": "[TCMDC-125007]", "% Inhibition": 20.88},
      {"smiles": "CC(Nc1nncc(-c2cccc(F)c2)n1)c1ccc(F)cc1", "note": "(stereo not drawn) [TCMDC-124683]", "% Inhibition": -23.73},
      {"smiles": "Cc1cc(NC(=O)c2coc3cc(F)c(N4CC(C)N(C)C(C)C4)cc23)cnc1-c1ccc(C#N)cc1", "note": "(stereo not shown) [TCMDC-141403]", "% Inhibition": -2.152},
      {"smiles": "COc1ccc(Nc2ncc3c(-c4cccc(NC(=O)Cc5cccc(F)c5)c4)c[nH]c3n2)cc1OC", "note": "[TCMDC-135251]", "% Inhibition": -27.44},
      {"smiles": "CCNc1cc(C(=O)N[C@@H](Cc2ccccc2)[C@H](O)CNCCCc2ccc(OC)cc2)cc(N2CCCC2=O)c1", "note": "[TCMDC-141685]", "% Inhibition": 6.049},
      {"smiles": "CN(C)CCCOc1ccc(CCNCc2cccc(Oc3ccc(Cl)cc3)c2)cc1", "note": "[TCMDC-140092]", "% Inhibition": 79.59},
      {"smiles": "CC(C)Cn1c(Sc2ccc(C#N)c([N+](=O)[O-])c2)nnc1-c1cccs1", "note": "[TCMDC-135575]", "% Inhibition": 26.53},
      {"smiles": "CC(C)CNCc1cccc(-c2cccc(CN(CCN(C)C)C(=O)Nc3ccccc3)c2)c1", "note": "[TCMDC-140592]", "% Inhibition": 108.6},
      {"smiles": "O=C(NCCCCCN1CCC(c2c[nH]c3ccccc23)C1)Nc1ccc(Cl)c(Cl)c1", "note": "(stereo not drawn) [TCMDC-139169]", "% Inhibition": -42.12},
      {"smiles": "COc1ccccc1NC(=O)Nc1ccc(-c2ccc(-c3nc4cccc(C)c4[nH]3)s2)cc1", "note": "[TCMDC-133201]", "% Inhibition": -21.27},
      {"smiles": "C[C@H](Cc1ccc(OCCCCCCOc2ccccc2)cc1)NC[C@H](O)c1cccc(Cl)c1", "note": "[TCMDC-131552]", "% Inhibition": 11.17},
      {"smiles": "COc1ccc(CNCc2ccccc2)cc1-c1ccc(S(=O)(=O)NCCN2CCCC2)cc1", "note": "[TCMDC-132247]", "% Inhibition": 102},
      {"smiles": "CCc1ccc(-n2cc(C(=O)c3cc(Br)ccc3O)cc(C#N)c2=O)cc1", "note": "[TCMDC-125186]", "% Inhibition": 9.775},
      {"smiles": "CCc1cccc(-c2cc(=N)n(C)c3nc(N)[nH]c(=O)c23)c1", "note": "[TCMDC-137737]", "% Inhibition": -30.45},
      {"smiles": "CC(CCNc1c2ccccc2nc2ccccc12)N1CCN(C)CC1", "note": "(stereo not shown) [TCMDC-138011]", "% Inhibition": 98.03},
      {"smiles": "Cc1cccc2[nH]c(-c3cc(-c4cn[nH]c4)cnc3N)nc12", "note": "[TCMDC-133561]", "% Inhibition": -9.324},
      {"smiles": "O=C(CN(c1cccc(C(F)(F)F)c1)S(=O)(=O)c1ccc(Cl)cc1)NCCC(c1ccccc1)c1ccccc1", "note": "[TCMDC-136712]", "% Inhibition": 5.637},
      {"smiles": "CCCCCc1cc(O)c2c(c1)OC(C)(C)C=C2C1=CCN(Cc2ccsc2)CC1", "note": "[TCMDC-131400]", "% Inhibition": -46.98},
      {"smiles": "CC(O)C(=O)O.CCOc1ccc2nc3cc(N)ccc3c(N)c2c1", "note": "[TCMDC-123983]", "% Inhibition": 24.81},
      {"smiles": "Cc1cccc(CN2CCN(c3ncc(C(=O)NC4CC4)cc3Cl)CC2)c1", "note": "[TCMDC-134604]", "% Inhibition": 4.534},
      {"smiles": "c1ccc(CNCc2cccc(-c3ccc(-c4nc5ccccc5[nH]4)cc3)c2)cc1", "note": "[TCMDC-132700]", "% Inhibition": 26.72},
      {"smiles": "Cc1ccc2c(C3=CCN(CCCCC4(C)C(=O)Nc5c(F)cccc54)CC3)c(C)[nH]c2c1", "note": "(stereo not shown) [TCMDC-141005]", "% Inhibition": 12.05},
      {"smiles": "Cc1nc(N)nc(N)c1-c1ccc(Br)c(Br)c1", "note": "[TCMDC-137372]", "% Inhibition": 14.5},
      {"smiles": "Cc1ccccc1CNc1noc(-c2c(F)cccc2Cl)n1", "note": "[TCMDC-133373]", "% Inhibition": 21.36},
      {"smiles": "c1ccc2nc(NCCCCCCCCNc3ccc4ccccc4n3)ccc2c1", "note": "[TCMDC-137745]", "% Inhibition": 26.97},
      {"smiles": "Cc1ccc(C(=O)Nc2ccc(C)c(OC3CCN(CCC(C)C)C3)c2)cc1", "note": "(stereo not shown) [TCMDC-133981]", "% Inhibition": -13.13},
      {"smiles": "Cc1[nH]c(C)c(-c2ccc(-c3ccc(Cl)cc3)nc2)c(=O)c1Br", "note": "[TCMDC-136159]", "% Inhibition": 67.06},
      {"smiles": "CCCCCN1CCC(NS(=O)(=O)c2ccc(C(=O)Nc3cccc(C(F)(F)F)c3)cc2)C1", "note": "(stereo not shown) [TCMDC-132771]", "% Inhibition": 83.46},
      {"smiles": "NC1=NC(c2ccccc2)N(c2ccc(Cl)c(Cl)c2)C(N)=N1", "note": "(stereo not drawn) [TCMDC-136305]", "% Inhibition": 1.025},
      {"smiles": "COC(=O)c1ccc(CC(C)NCC(O)c2cccc(C(F)(F)F)c2)c(Cl)c1", "note": "(stereo not drawn) [TCMDC-131468]", "% Inhibition": 4.686},
      {"smiles": "CC1Cc2ccccc2N1S(=O)(=O)c1cc(OCC(F)(F)F)ccc1OCC(F)(F)F", "note": "(stereo not shown) [TCMDC-124044]", "% Inhibition": -9.787},
      {"smiles": "O=C(NC1CCC(CCN2Cc3cccc(F)c3C2)CC1)c1cccc(-c2cccnc2)c1", "note": "(stereo not drawn) [TCMDC-139623]", "% Inhibition": -21.05},
      {"smiles": "Cc1cc2ccc(-c3cccc(CN)c3)cc2nc1N", "note": "[TCMDC-137624]", "% Inhibition": 65.41},
      {"smiles": "CC(C)Cc1cn(-c2nc(-c3nc4ccccc4[nH]3)cs2)c2ccncc12", "note": "[TCMDC-132419]", "% Inhibition": 3.094},
      {"smiles": "Cc1ccc(CNC(=O)c2cc3c(=O)n4ccccc4nc3n(CCCN3CCOCC3)c2=N)cc1", "note": "[TCMDC-125409]", "% Inhibition": 26.53},
      {"smiles": "Cc1cc(C(=O)OCC(N)=O)c(C)n1-c1ccc(F)cc1", "note": "[TCMDC-123812]", "% Inhibition": -34.47},
      {"smiles": "O=C(/C=C/c1ccc(Cl)c(Cl)c1)NCCCCCN1CCC(NC(=O)Nc2ccc(F)c(F)c2)CC1", "note": "[TCMDC-135714]", "% Inhibition": -48.39},
      {"smiles": "O=S(=O)(c1c(Cl)cc(Cl)cc1Cl)N1CCCCC(c2ccc(F)c(F)c2)=N1", "note": "[TCMDC-135420]", "% Inhibition": -45.8},
      {"smiles": "CC(=O)Nc1cc(C(=O)Nc2cccc(-c3cccc(-c4nc5ccc(C(F)(F)F)cc5[nH]4)c3)c2)ccc1C", "note": "[TCMDC-137039]", "% Inhibition": 68.75},
      {"smiles": "O=C(NC1CC1)c1ccc(N2CCC(COc3cccc(F)c3)CC2)nc1", "note": "[TCMDC-134029]", "% Inhibition": 11.49},
      {"smiles": "COc1c(C2CCN(CCCCNC(=O)c3ccc(-c4ccc(Cl)cc4)c(O)c3)CC2)ccc2c1CCCC2", "note": "[TCMDC-134282]", "% Inhibition": 111.5},
      {"smiles": "O=C(Nc1ccc(Cl)c(Cl)c1)N1CCc2ccc(OCCCN3CCCCC3)cc2CC1", "note": "[TCMDC-141755]", "% Inhibition": 13.17},
      {"smiles": "O=C(Nc1ccc2nc(-c3ccccc3)[nH]c2c1)c1cc(-c2ccc3c(c2)OCCO3)n[nH]1", "note": "[TCMDC-134398]", "% Inhibition": 9.818},
      {"smiles": "CCCNC[C@@H](O)[C@H](Cc1ccccc1)NC(=O)c1cc2c3c(c1)c(CC)cn3CCS(=O)(=O)N2C", "note": "[TCMDC-135863]", "% Inhibition": 78.77},
      {"smiles": "O=C(NCCCCN1CC=C(c2ccc3c(c2OCc2ccccc2)CCCC3)CC1)c1ccc(-c2ccc(C(F)(F)F)cc2)cc1", "note": "[TCMDC-138746]", "% Inhibition": -33.61},
      {"smiles": "O=C(NC1CCN(CC2(c3ccc(Cl)cc3)CCC2)CC1)c1cscn1", "note": "[TCMDC-124829]", "% Inhibition": 62.42},
      {"smiles": "O=C(c1ccccc1F)N(Cc1ccc(Cl)cc1)c1ccccn1", "note": "[TCMDC-124909]", "% Inhibition": -19.06},
      {"smiles": "Cc1ccc(O)cc1Nc1ccnc2ccc(-c3csc(CNCCN4CCOCC4)n3)cc12", "note": "[TCMDC-138419]", "% Inhibition": 24.32},
      {"smiles": "COc1cc(CC2c3cc(O)c(Cl)cc3CCN2C)c(OC)cc1C", "note": "(stereo not shown) [TCMDC-137434]", "% Inhibition": 71.2},
      {"smiles": "CC(C)(CN)c1nc(-c2ccc(Cl)c(O)c2)c(-c2ccncc2)[nH]1", "note": "[TCMDC-140369]", "% Inhibition": -60.83},
      {"smiles": "CCCOc1cc2c(cc1OCCC)C(C=Cc1ccc(Cl)cc1Cl)=NC(C)C2.Cl", "note": "(stereo not drawn) [TCMDC-137448]", "% Inhibition": 86.79},
      {"smiles": "CC(=O)Nc1ccc(CN2CCC(NC(=O)c3ccc(-c4cccc(F)c4)s3)CC2)cc1", "note": "[TCMDC-134333]", "% Inhibition": 6.679},
      {"smiles": "Oc1ccccc1CN1CCC2(CCCN(Cc3ccccc3F)C2)C1", "note": "(stereo not drawn) [TCMDC-124620]", "% Inhibition": 28.07},
      {"smiles": "CCCc1cc(Cc2cnc(N)nc2N)ccc1OCCCCCC(=O)O", "note": "[TCMDC-137231]", "% Inhibition": -22.54}
    ]}
  ]
}
